Experimental data reported in ChEMBL document CHEMBL1961873, “Compounds: GSK PKIS; Assays: Nanosyn kinase panel” (2012).

How the values were obtained:
[1] = biological target: Protein kinase C gamma type (Homo sapiens) (UniProt P05129); settings: at 1 µM;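 note: each value is an averaged percent inhibition of the enzyme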
[2] = biological target: T1, Protein kinase C iota type (Homo sapiens) (UniProt P41743); settings: at 0.1 µM
T1 sequence (whole entry): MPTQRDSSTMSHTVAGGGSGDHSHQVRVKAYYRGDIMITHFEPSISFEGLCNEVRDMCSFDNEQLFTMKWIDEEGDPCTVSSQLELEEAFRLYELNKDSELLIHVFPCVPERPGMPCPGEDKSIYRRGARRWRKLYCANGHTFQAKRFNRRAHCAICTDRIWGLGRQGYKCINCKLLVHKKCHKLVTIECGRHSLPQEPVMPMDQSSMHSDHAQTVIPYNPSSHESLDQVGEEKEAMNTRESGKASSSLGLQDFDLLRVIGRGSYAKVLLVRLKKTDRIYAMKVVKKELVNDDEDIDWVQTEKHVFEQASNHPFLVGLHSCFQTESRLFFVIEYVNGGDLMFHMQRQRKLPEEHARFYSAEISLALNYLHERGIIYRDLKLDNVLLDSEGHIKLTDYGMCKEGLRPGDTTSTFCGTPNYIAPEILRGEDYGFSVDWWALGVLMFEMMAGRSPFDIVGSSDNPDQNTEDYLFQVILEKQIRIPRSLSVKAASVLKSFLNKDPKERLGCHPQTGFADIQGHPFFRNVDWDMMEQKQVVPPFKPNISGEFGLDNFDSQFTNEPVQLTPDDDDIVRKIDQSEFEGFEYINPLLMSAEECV

[3] = biological target: T1, Protein kinase C iota type (Homo sapiens); settings: at 1 µM
[4] = biological target: Protein kinase C theta type (Homo sapiens) (UniProt Q04759); settings: at 0.1 µM
[5] = biological target: Protein kinase C theta type (Homo sapiens) (UniProt Q04759); settings: at 1 µM
[6] = biological target: Protein kinase C beta type (Homo sapiens) (UniProt P05771); settings: at 0.1 µM
[7] = biological target: Protein kinase C beta type (Homo sapiens) (UniProt P05771); settings: at 1 µM
[8] = biological target: T2, Serine/threonine-protein kinase D1 (Homo sapiens) (UniProt Q15139); settings: at 0.1 µM
T2 sequence (whole entry): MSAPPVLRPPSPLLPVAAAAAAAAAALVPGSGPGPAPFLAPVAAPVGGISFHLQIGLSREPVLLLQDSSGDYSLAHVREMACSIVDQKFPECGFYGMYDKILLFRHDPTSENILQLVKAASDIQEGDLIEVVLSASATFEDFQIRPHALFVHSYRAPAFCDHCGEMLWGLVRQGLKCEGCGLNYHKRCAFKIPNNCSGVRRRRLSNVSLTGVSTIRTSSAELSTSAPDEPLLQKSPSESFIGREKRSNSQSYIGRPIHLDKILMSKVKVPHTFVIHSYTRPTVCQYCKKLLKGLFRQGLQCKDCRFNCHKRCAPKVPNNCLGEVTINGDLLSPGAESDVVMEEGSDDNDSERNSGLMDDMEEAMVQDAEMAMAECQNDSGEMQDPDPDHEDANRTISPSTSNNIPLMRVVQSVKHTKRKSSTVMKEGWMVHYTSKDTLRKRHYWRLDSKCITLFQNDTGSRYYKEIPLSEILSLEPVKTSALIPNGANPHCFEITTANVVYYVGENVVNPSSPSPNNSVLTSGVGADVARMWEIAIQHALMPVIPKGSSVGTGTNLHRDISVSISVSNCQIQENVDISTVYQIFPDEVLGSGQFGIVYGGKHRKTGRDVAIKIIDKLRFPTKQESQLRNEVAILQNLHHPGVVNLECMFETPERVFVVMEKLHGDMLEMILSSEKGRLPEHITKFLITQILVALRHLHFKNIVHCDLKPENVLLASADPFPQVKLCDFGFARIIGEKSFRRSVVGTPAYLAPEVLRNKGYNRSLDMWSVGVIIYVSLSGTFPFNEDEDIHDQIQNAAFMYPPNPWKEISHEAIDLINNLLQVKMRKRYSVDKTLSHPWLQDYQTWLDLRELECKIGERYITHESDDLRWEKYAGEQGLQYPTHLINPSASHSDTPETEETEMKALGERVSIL

[9] = biological target: T2, Serine/threonine-protein kinase D1 (Homo sapiens); settings: at 1 µM
[10] = biological target: T3, Serine/threonine-protein kinase D2 (Homo sapiens) (UniProt Q9BZL6); settings: at 0.1 µM
T3 sequence (whole entry): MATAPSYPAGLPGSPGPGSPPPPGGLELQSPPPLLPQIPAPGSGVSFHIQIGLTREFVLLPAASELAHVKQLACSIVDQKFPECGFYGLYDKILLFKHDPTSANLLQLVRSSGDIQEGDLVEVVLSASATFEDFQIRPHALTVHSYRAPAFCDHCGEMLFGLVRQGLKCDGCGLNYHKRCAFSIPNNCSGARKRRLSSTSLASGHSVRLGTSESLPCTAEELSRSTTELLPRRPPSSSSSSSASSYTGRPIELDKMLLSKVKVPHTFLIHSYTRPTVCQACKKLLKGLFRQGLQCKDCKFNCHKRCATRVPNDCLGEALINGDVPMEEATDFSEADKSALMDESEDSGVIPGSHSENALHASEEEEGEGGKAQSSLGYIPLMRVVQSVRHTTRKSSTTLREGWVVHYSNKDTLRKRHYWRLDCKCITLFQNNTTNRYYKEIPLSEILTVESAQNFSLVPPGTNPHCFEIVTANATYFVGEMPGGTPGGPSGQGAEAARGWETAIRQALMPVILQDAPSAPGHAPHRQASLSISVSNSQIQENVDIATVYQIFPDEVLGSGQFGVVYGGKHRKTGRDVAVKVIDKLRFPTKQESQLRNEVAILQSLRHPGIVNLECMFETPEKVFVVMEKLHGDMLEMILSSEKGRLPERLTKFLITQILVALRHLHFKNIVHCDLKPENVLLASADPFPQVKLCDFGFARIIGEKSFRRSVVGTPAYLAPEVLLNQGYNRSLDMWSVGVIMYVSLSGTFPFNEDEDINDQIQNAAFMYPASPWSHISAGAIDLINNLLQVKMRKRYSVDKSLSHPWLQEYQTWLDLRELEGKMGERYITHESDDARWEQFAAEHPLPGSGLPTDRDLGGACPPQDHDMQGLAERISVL

[11] = biological target: T3, Serine/threonine-protein kinase D2 (Homo sapiens); settings: at 1 µM
[12] = biological target: T4, Serine/threonine-protein kinase D3 (Homo sapiens) (UniProt O94806); settings: at 0.1 µM
T4 sequence (whole entry): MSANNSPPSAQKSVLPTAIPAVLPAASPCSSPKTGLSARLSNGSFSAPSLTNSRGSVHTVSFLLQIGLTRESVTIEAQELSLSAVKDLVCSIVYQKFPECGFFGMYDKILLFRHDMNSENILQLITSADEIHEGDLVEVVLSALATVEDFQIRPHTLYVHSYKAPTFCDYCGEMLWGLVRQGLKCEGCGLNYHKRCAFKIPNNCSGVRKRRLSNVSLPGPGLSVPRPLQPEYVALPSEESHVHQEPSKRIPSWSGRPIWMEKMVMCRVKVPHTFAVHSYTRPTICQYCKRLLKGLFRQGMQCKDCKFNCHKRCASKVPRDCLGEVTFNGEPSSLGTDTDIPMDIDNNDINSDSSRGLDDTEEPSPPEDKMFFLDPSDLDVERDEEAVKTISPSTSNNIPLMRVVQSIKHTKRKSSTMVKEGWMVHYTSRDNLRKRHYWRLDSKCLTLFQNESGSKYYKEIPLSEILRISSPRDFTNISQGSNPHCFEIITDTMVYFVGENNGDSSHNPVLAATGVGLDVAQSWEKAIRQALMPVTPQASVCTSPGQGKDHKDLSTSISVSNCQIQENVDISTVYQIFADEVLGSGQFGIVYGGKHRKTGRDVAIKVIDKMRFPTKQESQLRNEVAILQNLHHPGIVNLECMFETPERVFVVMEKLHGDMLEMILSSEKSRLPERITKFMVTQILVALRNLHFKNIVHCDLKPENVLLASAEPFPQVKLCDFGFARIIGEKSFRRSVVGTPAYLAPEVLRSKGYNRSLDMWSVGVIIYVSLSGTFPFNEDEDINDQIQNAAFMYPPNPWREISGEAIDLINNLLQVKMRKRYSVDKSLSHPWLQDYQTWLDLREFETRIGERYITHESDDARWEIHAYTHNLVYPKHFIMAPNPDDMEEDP

[13] = biological target: T4, Serine/threonine-protein kinase D3 (Homo sapiens); settings: at 1 µM
[14] = biological target: T5, cGMP-dependent protein kinase 1 (Homo sapiens) (UniProt Q13976); settings: at 0.1 µM
T5 sequence (whole entry): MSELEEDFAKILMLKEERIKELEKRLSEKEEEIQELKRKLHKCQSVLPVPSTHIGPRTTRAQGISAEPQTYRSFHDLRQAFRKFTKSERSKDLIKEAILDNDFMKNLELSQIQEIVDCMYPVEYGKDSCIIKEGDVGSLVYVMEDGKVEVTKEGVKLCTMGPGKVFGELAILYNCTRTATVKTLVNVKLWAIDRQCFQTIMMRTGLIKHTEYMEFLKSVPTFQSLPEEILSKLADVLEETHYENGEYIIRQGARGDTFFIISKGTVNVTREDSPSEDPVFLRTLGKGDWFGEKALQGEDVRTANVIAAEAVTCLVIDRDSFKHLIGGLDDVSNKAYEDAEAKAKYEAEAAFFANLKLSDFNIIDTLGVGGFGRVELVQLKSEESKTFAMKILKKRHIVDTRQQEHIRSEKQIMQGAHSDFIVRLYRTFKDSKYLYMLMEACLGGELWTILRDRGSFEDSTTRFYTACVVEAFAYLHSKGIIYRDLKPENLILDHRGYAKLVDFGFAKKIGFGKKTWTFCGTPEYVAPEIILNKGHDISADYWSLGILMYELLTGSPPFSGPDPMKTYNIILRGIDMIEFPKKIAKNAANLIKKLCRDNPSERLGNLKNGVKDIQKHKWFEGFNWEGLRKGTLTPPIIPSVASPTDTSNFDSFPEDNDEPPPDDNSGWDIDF

[15] = biological target: T5, cGMP-dependent protein kinase 1 (Homo sapiens); settings: at 1 µM
[16] = biological target: T6, cGMP-dependent protein kinase 2 (Homo sapiens) (UniProt Q13237); settings: at 0.1 µM
T6 sequence (whole entry): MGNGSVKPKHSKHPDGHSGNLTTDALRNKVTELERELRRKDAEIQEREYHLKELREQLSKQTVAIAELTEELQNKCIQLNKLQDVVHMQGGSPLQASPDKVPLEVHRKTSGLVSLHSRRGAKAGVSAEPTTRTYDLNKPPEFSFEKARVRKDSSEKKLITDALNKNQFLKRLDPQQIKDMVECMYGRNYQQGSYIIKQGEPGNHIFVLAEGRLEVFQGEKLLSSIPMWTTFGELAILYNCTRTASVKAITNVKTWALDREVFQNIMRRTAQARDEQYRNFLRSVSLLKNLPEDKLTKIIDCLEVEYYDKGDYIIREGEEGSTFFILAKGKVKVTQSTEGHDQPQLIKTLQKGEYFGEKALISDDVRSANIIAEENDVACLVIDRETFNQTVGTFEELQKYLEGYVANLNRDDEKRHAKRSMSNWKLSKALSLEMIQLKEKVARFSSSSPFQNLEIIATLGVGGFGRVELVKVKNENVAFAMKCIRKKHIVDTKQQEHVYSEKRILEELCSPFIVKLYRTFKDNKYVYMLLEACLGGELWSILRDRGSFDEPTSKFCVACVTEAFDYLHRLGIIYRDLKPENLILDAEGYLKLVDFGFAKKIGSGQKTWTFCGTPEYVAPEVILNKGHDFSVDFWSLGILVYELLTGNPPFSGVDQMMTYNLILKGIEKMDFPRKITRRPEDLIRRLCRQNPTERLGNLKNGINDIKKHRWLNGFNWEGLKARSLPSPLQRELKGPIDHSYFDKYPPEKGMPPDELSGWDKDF

[17] = biological target: T6, cGMP-dependent protein kinase 2 (Homo sapiens); settings: at 1 µM
[18] = biological target: T7, cAMP-dependent protein kinase catalytic subunit PRKX (Homo sapiens) (UniProt P51817); settings: at 0.1 µM
T7 sequence (whole entry): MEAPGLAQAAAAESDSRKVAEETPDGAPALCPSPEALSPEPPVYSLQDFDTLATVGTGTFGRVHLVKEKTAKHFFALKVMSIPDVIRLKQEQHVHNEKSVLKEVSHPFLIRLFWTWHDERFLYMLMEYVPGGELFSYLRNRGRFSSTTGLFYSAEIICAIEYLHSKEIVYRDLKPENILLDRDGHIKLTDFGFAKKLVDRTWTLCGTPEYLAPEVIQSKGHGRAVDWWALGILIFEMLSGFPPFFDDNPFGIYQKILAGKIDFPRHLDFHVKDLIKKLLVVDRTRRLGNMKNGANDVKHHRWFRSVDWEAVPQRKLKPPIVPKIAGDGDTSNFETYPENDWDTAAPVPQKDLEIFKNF

[19] = biological target: T7, cAMP-dependent protein kinase catalytic subunit PRKX (Homo sapiens); settings: at 1 µM
[20] = biological target: Rho-associated protein kinase 1 (Homo sapiens) (UniProt Q13464); settings: at 0.1 µM;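 note: values are mean percent inhibition of ROCK1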
Sequence of Rho-associated protein kinase 1 (Homo sapiens) (Q13464 2-1354 limits assumed): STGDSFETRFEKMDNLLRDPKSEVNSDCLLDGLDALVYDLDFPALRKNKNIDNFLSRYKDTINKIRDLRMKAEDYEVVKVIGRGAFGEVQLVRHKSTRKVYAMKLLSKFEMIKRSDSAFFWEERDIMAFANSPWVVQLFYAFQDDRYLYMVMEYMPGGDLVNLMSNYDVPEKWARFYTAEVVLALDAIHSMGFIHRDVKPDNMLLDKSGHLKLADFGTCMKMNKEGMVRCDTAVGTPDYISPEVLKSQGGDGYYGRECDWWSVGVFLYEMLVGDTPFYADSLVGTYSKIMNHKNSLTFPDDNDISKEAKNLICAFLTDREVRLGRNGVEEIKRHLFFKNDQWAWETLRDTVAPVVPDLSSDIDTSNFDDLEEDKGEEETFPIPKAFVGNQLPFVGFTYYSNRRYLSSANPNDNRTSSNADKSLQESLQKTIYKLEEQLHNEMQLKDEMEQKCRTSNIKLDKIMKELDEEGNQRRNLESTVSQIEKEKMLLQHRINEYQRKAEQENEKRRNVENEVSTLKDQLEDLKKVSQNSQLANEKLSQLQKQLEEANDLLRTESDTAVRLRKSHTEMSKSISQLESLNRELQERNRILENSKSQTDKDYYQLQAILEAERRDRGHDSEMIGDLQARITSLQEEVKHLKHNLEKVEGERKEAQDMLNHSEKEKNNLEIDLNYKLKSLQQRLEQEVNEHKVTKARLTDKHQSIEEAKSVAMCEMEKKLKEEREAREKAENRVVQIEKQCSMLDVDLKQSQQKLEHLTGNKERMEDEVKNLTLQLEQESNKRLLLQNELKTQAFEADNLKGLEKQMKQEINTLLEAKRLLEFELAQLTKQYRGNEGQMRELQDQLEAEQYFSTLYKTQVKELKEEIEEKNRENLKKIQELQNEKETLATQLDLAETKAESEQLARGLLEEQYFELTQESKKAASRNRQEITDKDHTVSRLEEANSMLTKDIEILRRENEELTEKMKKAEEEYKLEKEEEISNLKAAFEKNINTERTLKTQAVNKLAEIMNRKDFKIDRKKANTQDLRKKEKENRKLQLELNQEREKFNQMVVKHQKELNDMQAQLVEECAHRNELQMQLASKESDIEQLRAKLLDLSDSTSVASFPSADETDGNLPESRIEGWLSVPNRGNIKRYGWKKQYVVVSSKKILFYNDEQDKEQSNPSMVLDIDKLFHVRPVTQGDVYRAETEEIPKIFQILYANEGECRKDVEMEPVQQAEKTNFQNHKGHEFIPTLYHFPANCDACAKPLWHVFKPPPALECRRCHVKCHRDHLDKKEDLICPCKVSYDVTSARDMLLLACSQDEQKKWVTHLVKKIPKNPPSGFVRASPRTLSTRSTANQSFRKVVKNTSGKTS

Sequence of Protein kinase C theta type (Homo sapiens) (Q04759 whole entry, looked up): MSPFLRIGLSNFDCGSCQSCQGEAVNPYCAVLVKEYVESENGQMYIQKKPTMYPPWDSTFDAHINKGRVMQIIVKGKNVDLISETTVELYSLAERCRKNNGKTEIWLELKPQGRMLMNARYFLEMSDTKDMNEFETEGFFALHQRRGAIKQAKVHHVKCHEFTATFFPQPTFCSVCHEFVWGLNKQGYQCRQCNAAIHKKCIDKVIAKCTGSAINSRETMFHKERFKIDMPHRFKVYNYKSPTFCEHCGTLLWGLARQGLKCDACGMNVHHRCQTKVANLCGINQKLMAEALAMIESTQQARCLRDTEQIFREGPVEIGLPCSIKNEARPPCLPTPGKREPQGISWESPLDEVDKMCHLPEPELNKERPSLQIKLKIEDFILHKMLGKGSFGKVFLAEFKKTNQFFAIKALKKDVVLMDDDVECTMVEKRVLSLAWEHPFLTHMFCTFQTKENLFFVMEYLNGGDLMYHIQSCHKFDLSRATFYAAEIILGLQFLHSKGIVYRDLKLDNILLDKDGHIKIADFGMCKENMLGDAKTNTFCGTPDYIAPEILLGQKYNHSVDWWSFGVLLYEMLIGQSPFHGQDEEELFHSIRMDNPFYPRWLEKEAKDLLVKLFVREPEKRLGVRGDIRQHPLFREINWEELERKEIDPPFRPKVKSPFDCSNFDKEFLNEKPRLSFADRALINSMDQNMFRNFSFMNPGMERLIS
Sequence of Protein kinase C beta type (Homo sapiens) (P05771 2-671 limits assumed): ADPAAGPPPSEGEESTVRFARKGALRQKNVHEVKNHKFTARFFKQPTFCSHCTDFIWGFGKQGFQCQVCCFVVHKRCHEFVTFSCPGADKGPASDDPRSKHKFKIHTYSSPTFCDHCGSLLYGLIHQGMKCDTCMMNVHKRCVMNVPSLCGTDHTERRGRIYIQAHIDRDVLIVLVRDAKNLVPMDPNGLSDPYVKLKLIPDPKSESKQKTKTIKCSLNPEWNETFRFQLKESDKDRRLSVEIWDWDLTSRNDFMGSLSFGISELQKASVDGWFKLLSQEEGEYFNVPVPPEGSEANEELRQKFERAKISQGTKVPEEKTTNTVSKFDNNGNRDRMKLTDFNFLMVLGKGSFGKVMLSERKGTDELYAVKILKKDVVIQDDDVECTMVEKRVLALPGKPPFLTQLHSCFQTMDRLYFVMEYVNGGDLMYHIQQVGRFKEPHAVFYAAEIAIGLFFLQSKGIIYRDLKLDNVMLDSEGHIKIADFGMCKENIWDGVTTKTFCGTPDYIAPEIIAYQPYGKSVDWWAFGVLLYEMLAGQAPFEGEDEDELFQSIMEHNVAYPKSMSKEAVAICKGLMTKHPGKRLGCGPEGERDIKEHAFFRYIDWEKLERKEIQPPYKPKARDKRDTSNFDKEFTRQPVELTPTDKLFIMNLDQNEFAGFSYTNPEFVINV

Structure (SMILES) | inhibition [1] [%] | inhibition [2] [%] | inhibition [3] [%] | inhibition [4] [%] | inhibition [5] [%] | inhibition [6] [%] | inhibition [7] [%] | inhibition [8] [%] | inhibition [9] [%] | inhibition [10] [%] | inhibition [11] [%] | inhibition [12] [%] | inhibition [13] [%] | inhibition [14] [%] | inhibition [15] [%] | inhibition [16] [%] | inhibition [17] [%] | inhibition [18] [%] | inhibition [19] [%] | inhibition [20] [%]
CCn1c(-c2nonc2N)nc2cncc(C(=O)NCCNC)c21 | 35.3 | 9.63 | 40 | 8.91 | 39.2 | 21.1 | 61 | 5.32 | 8.53 | 5.41 | 5.38 | 5.66 | 6.85 | 36.2 | 70 | 61.7 | 73.8 | 18.4 | 63.9 | 71.8
COC(=O)Nc1nc2ccc(Oc3ccc(NC(=O)Nc4cc(C(F)(F)F)ccc4F)cc3)cc2s1 | 0.59 | -0.25 | 0.66 | -0.27 | -1.1 | -0.19 | -0.04 | 0.06 | 0.84 | -0.61 | 1.09 | 0.52 | 0.53 | 1.65 | 2.05 | 1.07 | 1.92 | 0.15 | -0.17 | 0.74
CNC(=O)c1sc(-n2cnc3cc(OC)c(OC)cc32)cc1OCc1ccccc1C(F)(F)F | -2.1 | 1.37 | 0.74 | 2.36 | 0.67 | 1.04 | 1.38 | 3.83 | 4.48 | 4 | 4.27 | 4.09 | 4.54 | 2.58 | 2.12 | 1.27 | 1.38 | 2.66 | 1.17 | 0.61
